Hits are enriched below; roughly 21% of the tested compounds scored in any of these assays.
Shiga toxin inh: A qHTS for Small Molecule Inhibitors of Shiga Toxin; Vero cells, Shiga toxin protein synthesis inhibition reporter; inhibition, % at 38.7 µM; 9.2% of 290,000 active; in the data active means inhibition mostly above about 28%, no sharp cut-off; inactive means mostly below about 43%; further: 0% is about no effect
Pf growth 48h: Primary qHTS for delayed death inhibitors of the malarial parasite plastid, 48 hour incubation | P. falciparum luciferase growth in erythrocytes, 48 h | Potency, µM (highest dose often 28.7 µM), for the others: top-dose activity change, negative = inhibition, hits mostly inhibitors | 5.9% of 310,000 active | AID 504832, 2011; further: potency means the concentration at half of the fitted maximal effect; on the % scale 0 is the no-effect control and ±100 the full control effect
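Luciferase-expressing parasites in RBCs, 2% Hct / 0.1% parasitemia final; RPMI 1640 + 0.5% Albumax; 37 C, 5% CO2, one generation; luminescence read-out, lower signal = inhibition.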
Cycloheximide cs: Cycloheximide Counterscreen for Small Molecule Inhibitors of Shiga Toxin; cell reporter, cycloheximide protein synthesis inhibition counterscreen; max response, %; 12% of 300,000 active; in the data active means max response mostly above about 13%, no sharp cut-off; inactive means mostly below about 14%; further: read at 38.3 µM for the half of the compounds with a filed dose; 0% is about no effect
SARS PLpro yeast: qHTS of Yeast-based Assay for SARS-CoV PLP | 0.19% of 330,000 active | Potency, µM (doses to about 32.9 µM), for inactives: at the top dose activity, positive = growth rescue, hits mostly activators | S. cerevisiae expressing SARS-CoV PLpro, growth rescue; calls by dose curve; further: potency means the concentration at half of the fitted maximal effect; 0% is about no effect; nearly all actives have a fitted effect of over 55% in size
Pf growth 96h: Primary qHTS for delayed death inhibitors of the malarial parasite plastid, 96 hour incubation | 6.9% of 320,000 active | Potency, µM (series often up to 28.7 µM), for the others: at the top dose activity change, negative = inhibition, usual class: inhibitors | P. falciparum luciferase reporter growth, 96 h; further: potency means the concentration at half of the fitted maximal effect; on the % scale 0 is the no-effect control and ±100 the full control effect
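Delayed-death screen, second-generation endpoint: infected erythrocytes, 2% hematocrit, 0.05% parasitemia final; 96 hours at 37 C, 5% CO2; luciferase detection reagent; luminescence decrease equals reduced growth.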
NS1 function inh: qHTS Assay for Inhibitors of Influenza NS1 Protein Function | Potency, µM (series often up to 46.1 µM), without a hit: at the highest dose activity, positive = more growth | AID 2326, 2010 | 0.4% of 270,000 active; calls by dose curve; further: potency means the concentration at half of the fitted maximal effect; actives are rising curves; nearly all actives have a fitted effect of over 50% in size
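Recovery from NS1-induced slow growth read by OD600 in budding yeast switched to galactose assay medium (pH 6.0, -URA) at 1:100 dilution. Compound 23 nl per well; the matching strain lacking NS1 serves as control.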
Active calls of the source: *; ? = inconclusive; . = no result shown; [ ] = remark or other dose. Unless noted, the call rests on the fitted dose curve; in most records, active means well fitted inhibition curve with a large enough effect; inconclusive means small, poorly fitted or top-dose-only effect, or another doubt; inactive means no such curve, though single readings can be large or run the other way.

SMILES	Shiga toxin inh	Pf growth 48h	Cycloheximide cs	SARS PLpro yeast	Pf growth 96h	NS1 function inh
CSc1nc(-c2ccccc2)cn1-c1ccc(NC(C)=O)cc1	79.2*	58.7%	34.6*	-3.5%	39.3%	.
Oc1c(Br)cc(C2N=C(c3ccccc3Cl)NO2)cc1Br (centres undefined)	11.8	6.1%	-5.0	-4.4%	-26.1%	-3.3%
COc1cc(C)ccc1OCCCOc1ccccc1Cl	92.8*	188.3%	51.1*	-14.4%	?	-15.1%
CCc1cc(=O)oc2c(CNCc3ccccc3F)c(O)c(Cl)cc12	-3.4	4.5%	-1.3	-1.4%	0.4%	-2.4%
COc1ccc(/C=C(/NC(=O)c2ccco2)C(=O)Nc2ccc(C(=O)O)cc2)cc1	1.1	8.4%	-3.8	-0.5%	?	10.5%
O=[N+]([O-])c1ccc2nc(C3CCCCC3)[nH]c2c1	46.0*	40.7%	18.2*	1.3%	?	-38.2%
Cc1ccc(C(=O)Nc2ccccc2N2CCCC2)cc1S(=O)(=O)N1CCOCC1	.	?	.	2.2%	?	.
Cc1ccc(NC(=O)NCc2ccccn2)c(C)c1	-5.7	-4.5%	2.6	2.5%	?	-0.8%
COc1cccc(NC(=O)CN(C)C(=O)CC(C)c2ccccc2)c1 (centres undefined)	-24.7	-1.8%	7.1	-0.9%	?	8.2%
CCCSc1ccc([C@@H]2[C@H]3C(=O)N(CC)C(=O)[C@H]3[C@]3(C(=O)OC)CCCN23)cc1OC	.	?	.	6.2%	?	.
CC(C)NC(=O)Cn1c(=O)n(CC(=O)N2CCCCC2)c(=O)c2sccc21	5.5	10.0%	-1.6	1.0%	30.0%	2.8%
O=C(C/C=N/OCc1c(Cl)cccc1Cl)c1ccc(Cl)cc1	17.1	?	15.7	-2.7%	0.0%	1.7%
Cc1nn(Cc2c(F)c(F)c(F)c(F)c2F)c(C)c1NC(=O)c1cccc(COc2ccccc2Cl)c1	161.9*	137.2%	68.6*	1.5%	288.9%	15.2%
Brc1ccc2[nH]c3c(c2c1)CCC3	5.3	5.2%	-1.4	-1.9%	6.4%	-0.9%
O=C1N(Cc2cccc(Cl)c2)C[C@@H]2C[C@@H](c3cccn3-c3ccccn3)N3CCC[C@@]123	5.4	11.7µM*	0.6	-0.7%	?	5.0%
Cn1c(C(=O)c2ccncc2)cc2ccccc21	12.8	13.1µM*	9.0	-1.0%	?	-0.3%
NS(=O)(=O)c1ccc(Nc2ccc([N+](=O)[O-])c3nonc23)cc1	14.5	?	-4.9	0.8%	9.28µM*	7.4%
COc1ccccc1CN1CCNC(=O)C1CC(=O)NC1CCCCCC1 (centres undefined)	-9.2	?	0.4	2.3%	-15.8%	15.9%
O=C(CN1C(=O)COc2ccccc21)Nc1ccccc1F	-7.5	10.0%	-3.5	1.1%	11.1%	0.4%
Cc1cc(N2CCOCC2)ccc1/C=C1\NC(=O)N(Cc2ccccc2)C1=O	-3.5	-17.5%[1.15 µM]	-6.5	-1.2%	?	-15.9%
O=C(OC1C[C@H]2CC[C@@H](C1)[N+]21CCCC1)C(O)(c1ccccc1)c1ccccc1 (some centres undefined)	.	6.75µM*	.	.	8.6%	.
CCOC(=O)c1ccc(NC(=O)NC(C)C2CCCO2)cc1 (centres undefined)	36.4	3.5%	12.1*	-0.5%	.	0.8%
CCOC(=O)C1=CC[C@]2(C)c3c(c4ccccc4n3C)C(=O)C1N2C	.	13.1µM*	.	6.2%	?	.
NS(=O)(=O)c1cccc(Nc2nc3ccccc3nc2NS(=O)(=O)c2ccc(Cl)cc2)c1	.	.	.	-2.4%	.	.
Cc1occc1C(=O)N/N=C/c1ccc2c(c1)OCO2	67.2*	105.2%	25.9*	-15.4%	440.0%	-58.7%
O=C(c1ccccc1)N1CCN(CC#Cc2ccccc2)CC1	81.5*	58.8%	28.8*	0.9%	140.7%	-18.6%
COc1ccccc1-c1nnc2sc(COc3ccc(Cl)cc3Cl)nn12	-22.1	?	-2.1	7.7%	10.4µM*	-117.2%
